This passage reports Potency and outcome results from PubChem BioAssay (Tox21).

Assay [1] in a line: qHTS assay to test for compound auto fluorescence at 535 nm (green) in HEK293 cells (AID 720680).
The nature of assay [2]: qHTS assay to test for compound auto fluorescence at 460 nm (blue) in HEK293 cell free culture (AID 720681). The essentials: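 Compounds were added to cell-free DMEM with 10% FBS and fluorescence read directly. The blue channel used 405 nm excitation and 460 nm emission, with triamterene as the reference fluorophore.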
(In general: qHTS replaces the single test concentration by a dilution series.)

Assay [3] can be described thus: qHTS assay to test for compound auto fluorescence at 535 nm (green) in HEK293 cell free culture (AID 720682). In a few lines:
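Green-channel intensity (Ex/Em 485/535 nm) was recorded from compound-treated wells containing only DMEM with 10% FBS. Fluorescein provided the equivalency standard.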

Assay [4] in a line: qHTS assay to test for compound auto fluorescence at 590 nm (red) in HEK293 cell free culture (AID 720683). Also: potency is read from the fitted curve at half-maximal effect. In a few lines:
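Cell-free wells of DMEM with 10% FBS received compound, and intrinsic fluorescence was read at excitation/emission 540/590 nm. Values expressed as equivalence to Rose Bengal sodium.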

A short description of assay [5]: qHTS assay to test for compound auto fluorescence at 590 nm (red) in HepG2 cell free culture (AID 720684). Also: potency is read from the fitted curve at half-maximal effect. In a few lines: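 Compound was pinned into wells holding MEM with 10% FBS and no cells, and red fluorescence was read at Ex/Em 540/590 nm. Signal is expressed as auto fluorescence equivalency relative to Rose Bengal sodium.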
A short description of assay [6]: qHTS assay to test for compound auto fluorescence at 460 nm (blue) in HepG2 cell free culture (AID 720685). The essentials: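 Compound (23 nL) or DMSO pinned into cell-free MEM with 10% FBS; blue fluorescence read at 405/460 nm excitation/emission, expressed as auto-fluorescence equivalency to triamterene.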
A short description of assay [7]: qHTS assay to test for compound auto fluorescence at 535 nm (green) in HepG2 cell free culture (AID 720686).
A short description of assay [8]: qHTS assay to test for compound auto fluorescence at 460 nm (blue) in HepG2 cells (AID 720687). The essentials:
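HepG2 cells in MEM with 10% FBS, attached overnight at 37 C, were exposed to compound or DMSO for 1 hr at 37 C, 5% CO2. Blue fluorescence was read at 405/460 nm, with triamterene as reference fluorophore.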

Structures are written as SMILES. Calls of active or inactive are those of the source. Calls follow the shape of the dose curve; as a rule, active = well fitted curve in the direction sought with a large enough effect in the repeat runs; inconclusive = weak or mixed curves; inactive = flat fitted curve, though single readings scatter.
Tags tell the direction and shape of the fitted curve or compound fluorescence and quenching.

On to `O=C(CCCN1CCC(C(=O)c2ccc(F)cc2)CC1)c1ccc(F)cc1`, for which the Potency result in assay [1], in assay [2], in assay [3], in assay [4], in assay [5] and in assay [7] was “inactive” each time. The call in assay [6] was inactive.
Consider `CO[C@H]1C[C@H](O[C@H]2[C@H](C)O[C@@H](O[C@@H]3/C(C)=C/C[C@@H]4C[C@@H](C[C@]5(C=C[C@H](C)[C@@H](C6CCCCC6)O5)O4)OC(=O)[C@@H]4C=C(C)[C@@H](O)[C@H]5OC/C(=C\C=C\[C@@H]3C)[C@]54O)C[C@@H]2OC)O[C@@H](C)[C@@H]1O`, for which the Potency result in assay [1], in assay [2], in assay [3], in assay [4], in assay [5] and in assay [7] was “inactive” throughout. For the same compound, the result in assay [6] was inactive.
Take `CSc1nc2cc(Oc3cccc(Cl)c3Cl)c(Cl)cc2[nH]1`: the Potency entry in assay [1], in assay [2], in assay [3], in assay [4], in assay [5] and in assay [7] was “inactive” throughout. Moreover, the outcome in assay [6] and in assay [8] was inactive.
On to `CC(CN(C)C)CN1c2ccccc2S(=O)(=O)c2ccccc21` (stereo not given), for which the Potency result in assay [1], in assay [2], in assay [3], in assay [4], in assay [5] and in assay [7] was “inactive” in each case. For the same compound, the call in assay [6] and in assay [8] was inactive.
Turning to `CC(CN1c2ccccc2Sc2cccnc21)N(C)C` (stereo not given), the Potency result in assay [1], in assay [2], in assay [3], in assay [4], in assay [5] and in assay [7] was “inactive” each time. Further, the result in assay [6] and in assay [8] was inactive.
Turning to `NC[C@@H]1O[C@H](O[C@H]2[C@@H](O)[C@H](O[C@@H]3[C@@H](O)[C@H](N)C[C@H](N)[C@H]3O[C@H]3O[C@H](CN)[C@@H](O)[C@H](O)[C@H]3N)O[C@@H]2CO)[C@H](N)[C@@H](O)[C@@H]1O`, the Potency entry in assay [1], in assay [2], in assay [3], in assay [4], in assay [5] and in assay [7] was “inactive” in each case. For the same compound, the call in assay [6] and in assay [8] was inactive.
As for `COc1ccc2c(c1)OC(C)(C)C(c1ccccc1)C2c1ccc(OCCN2CCCC2)cc1` (stereo not given), the Potency entry in assay [1], in assay [2], in assay [3], in assay [4], in assay [5] and in assay [7] was “inactive” throughout. Moreover, the compound was classed as inactive in assay [6] and in assay [8].
With `O=C(O)c1c(Cl)c(Cl)c(Cl)c(Cl)c1-c1c2cc(I)c(=O)c(I)c-2oc2c(I)c(O)c(I)cc12`, the Potency result in assay [1], in assay [2], in assay [3] and in assay [7] was “inactive” throughout. Further, the Potency in assay [4] and in assay [5] was 11.2 µM [fluorescent] (active) each time. Besides, the outcome in assay [6] and in assay [8] was inactive.
Regarding `OC[C@H]1OC([S-])[C@H](O)[C@@H](O)[C@@H]1O.[Au+]` (stereo not given in full), the Potency result in assay [1], in assay [2], in assay [3], in assay [4], in assay [5] and in assay [7] was “inactive” throughout. The compound was classed as inactive in assay [6] and in assay [8].
In the case of `OCC(S)CS` (stereo not given), the Potency result in assay [1], in assay [2], in assay [3], in assay [4], in assay [5] and in assay [7] was “inactive” throughout. Also, in assay [6], the compound was called inactive.
As to `CCCCC[C@H](O)/C=C/[C@@H]1[C@H]2C/C(=C/CCCC(=O)O)O[C@H]2C[C@H]1O`, the Potency entry in assay [1], in assay [2], in assay [3], in assay [4], in assay [5] and in assay [7] was “inactive” each time. Moreover, the outcome in assay [6] and in assay [8] was inactive.
With `OCC(O)CO`, the Potency entry in assay [1], in assay [2], in assay [3], in assay [4], in assay [5] and in assay [7] was “inactive” each time. Moreover, the outcome in assay [6] and in assay [8] was inactive.
For `CCSc1ccc2c(c1)N(CCCN1CCN(C)CC1)c1ccccc1S2`, the Potency entry in assay [1], in assay [2], in assay [3], in assay [4], in assay [5] and in assay [7] was “inactive” each time. In addition, the call in assay [6] and in assay [8] was inactive.
On to `CCCCC/C=C\C/C=C\C/C=C\CCCCC(=O)O`, for which the Potency result in assay [1], in assay [2], in assay [3], in assay [4], in assay [5] and in assay [7] was “inactive” each time. Moreover, the compound was classed as inactive in assay [6] and in assay [8].
On to `CCCCOC(=O)C(=O)Nc1cccc(-c2nn[nH]n2)c1`, for which the Potency entry in assay [1], in assay [2], in assay [3], in assay [4], in assay [5] and in assay [7] was “inactive” throughout. Further, in assay [6], the outcome was inactive.
Take `CNC(=O)c1c(I)c(C(=O)NCC(=O)Nc2c(I)c(C(=O)O)c(I)c(C(=O)NCCO)c2I)c(I)c(N(C)C(C)=O)c1I`: the Potency entry in assay [1], in assay [2], in assay [3], in assay [4], in assay [5] and in assay [7] was “inactive” in each case. For the same compound, the call in assay [6] was inactive.
Regarding `CC1=C(C(=O)OCCN(Cc2ccccc2)c2ccccc2)C(c2cccc([N+](=O)[O-])c2)C(P2(=O)OCC(C)(C)CO2)=C(C)N1` (stereo not given), the Potency result in assay [1], in assay [2], in assay [3], in assay [4], in assay [5] and in assay [7] was “inactive” each time. The call in assay [6] was inactive.
Regarding `CCC(=O)O[C@H]1CC[C@H]2[C@@H]3CCc4cc(O)ccc4[C@H]3CC[C@]12C`, the Potency result in assay [1], in assay [2], in assay [3], in assay [4], in assay [5] and in assay [7] was “inactive” throughout. Moreover, the compound was called inactive in assay [6] and in assay [8].
In the case of `CC(CC(c1ccccc1)c1ccccc1)NC(C)(C)C` (stereo not given), the Potency result in assay [1], in assay [2], in assay [3], in assay [4], in assay [5] and in assay [7] was “inactive” in each case. Besides, the result in assay [6] and in assay [8] was inactive.
On to `C=C1CC2C3CCC4=CC(=O)C=C[C@]4(C)[C@@]3(F)[C@@H](O)C[C@]2(C)[C@@]1(O)C(=O)COC(C)=O` (stereo not given in full), for which the Potency entry in assay [1], in assay [2], in assay [3], in assay [4], in assay [5] and in assay [7] was “inactive” throughout. Moreover, the call in assay [6] and in assay [8] was inactive.
Turning to `Nc1nc2[nH]cc(CCc3ccc(C(=O)N[C@@H](CCC(=O)O)C(=O)O)cc3)c2c(=O)[nH]1`, the Potency entry in assay [1], in assay [2], in assay [3], in assay [4], in assay [5] and in assay [7] was “inactive” each time. The outcome in assay [6] and in assay [8] was inactive.
`NC(Cc1ccccc1)C(=O)O` (stereo not given): the Potency result in assay [1], in assay [2], in assay [3], in assay [4], in assay [5] and in assay [7] was “inactive” throughout. Moreover, the result in assay [6] and in assay [8] was inactive.
